Data from the supplement of paper PMC4466140.

biological target: AgAbp1; test: SPOT peptide array binding signal intensity (averaged, normalized) (arbitrary units (background-subtracted, floor 0; scale differs between SH3 domains)); higher = stronger binding of the SH3 domain to the peptide
How it was run: (§1)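 GST-fused SH3 domains, from four yeast species, were produced in E. coli BL21(DE3) and captured on glutathione Sepharose. Membranes of cellulose carrying synthetic 15-mer peptides, in which cysteines had been replaced by serines, were exposed to each domain at 10 μg/ml overnight at 4°C in TBS-based blocking buffer. After anti-GST antibody, an HRP anti-mouse secondary and luminol, spots were imaged and quantified using Genespotter. Binding signal is normalized and background-subtracted spot intensity, averaged over replicates, in arbitrary units that differ between domains.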

Binder | SPOT peptide array binding signal intensity
GRSRLFPHSPLGRSS | 93

biological target: AgBbc1; test: as above
How it was run: as §1

Binder | SPOT peptide array binding signal intensity
GRSRLFPHSPLGRSS | 13.8

biological target: AgBem1-D1; test: as above
How it was run: as §1

Binder | SPOT peptide array binding signal intensity
GRSRLFPHSPLGRSS | 88.5

biological target: AgBzz1-D1; test: as above
How it was run: as §1

Binder | SPOT peptide array binding signal intensity
GRSRLFPHSPLGRSS | 26.5

biological target: AgBzz1-D2; test: as above
How it was run: as §1

Binder | SPOT peptide array binding signal intensity
GRSRLFPHSPLGRSS | 0.5

biological target: AgCyk3; test: as above
How it was run: as §1

Binder | SPOT peptide array binding signal intensity
GRSRLFPHSPLGRSS | 0.5

biological target: AgFus1; test: as above
How it was run: as §1

Binder | SPOT peptide array binding signal intensity
GRSRLFPHSPLGRSS | 454

biological target: AgHof1; test: as above
How it was run: as §1

Binder | SPOT peptide array binding signal intensity
GRSRLFPHSPLGRSS | 14.5

biological target: AgHse1; test: as above
How it was run: as §1

Binder | SPOT peptide array binding signal intensity
GRSRLFPHSPLGRSS | 716

biological target: AgLsb1; test: as above
How it was run: as §1

Binder | SPOT peptide array binding signal intensity
GRSRLFPHSPLGRSS | 0.75

biological target: AgLsb4; test: as above
How it was run: as §1

Binder | SPOT peptide array binding signal intensity
GRSRLFPHSPLGRSS | 39.5

biological target: AgMyo5; test: as above
How it was run: as §1

Binder | SPOT peptide array binding signal intensity
GRSRLFPHSPLGRSS | ≤ 0

biological target: AgNbp2; test: as above
How it was run: as §1

Binder | SPOT peptide array binding signal intensity
GRSRLFPHSPLGRSS | 177

biological target: AgRvs167; test: as above
How it was run: as §1

Binder | SPOT peptide array binding signal intensity
GRSRLFPHSPLGRSS | 3.42

biological target: AgSho1; test: as above
How it was run: as §1

Binder | SPOT peptide array binding signal intensity
GRSRLFPHSPLGRSS | 52.8

biological target: AgSla1-D1-D2; test: as above
How it was run: as §1

Binder | SPOT peptide array binding signal intensity
GRSRLFPHSPLGRSS | 26

biological target: AgSla1-D3; test: as above
How it was run: as §1

Binder | SPOT peptide array binding signal intensity
GRSRLFPHSPLGRSS | 11.2

biological target: CaAbp1-D1; test: as above
How it was run: as §1

Binder | SPOT peptide array binding signal intensity
GRSRLFPHSPLGRSS | 491

biological target: CaAbp1-D2; test: as above
How it was run: as §1

Binder | SPOT peptide array binding signal intensity
GRSRLFPHSPLGRSS | 410

biological target: CaBbc1; test: as above
How it was run: as §1

Binder | SPOT peptide array binding signal intensity
GRSRLFPHSPLGRSS | 105

biological target: CaBem1-D1; test: as above
How it was run: as §1

Binder | SPOT peptide array binding signal intensity
GRSRLFPHSPLGRSS | 35

biological target: CaBzz1-D1; test: as above
How it was run: as §1

Binder | SPOT peptide array binding signal intensity
GRSRLFPHSPLGRSS | 53.5

biological target: CaBzz1-D2; test: as above
How it was run: as §1

Binder | SPOT peptide array binding signal intensity
GRSRLFPHSPLGRSS | 39.2

biological target: CaCyk3; test: as above
How it was run: as §1

Binder | SPOT peptide array binding signal intensity
GRSRLFPHSPLGRSS | 3.5

biological target: CaFus1; test: as above
How it was run: as §1

Binder | SPOT peptide array binding signal intensity
GRSRLFPHSPLGRSS | 1070

biological target: CaHof1; test: as above
How it was run: as §1

Binder | SPOT peptide array binding signal intensity
GRSRLFPHSPLGRSS | 0.75

biological target: CaHse1; test: as above
How it was run: as §1

Binder | SPOT peptide array binding signal intensity
GRSRLFPHSPLGRSS | 11.1

biological target: CaLsb1; test: as above
How it was run: as §1

Binder | SPOT peptide array binding signal intensity
GRSRLFPHSPLGRSS | 1

biological target: CaLsb4; test: as above
How it was run: as §1

Binder | SPOT peptide array binding signal intensity
GRSRLFPHSPLGRSS | ≤ 0

biological target: CaMyo5; test: as above
How it was run: as §1

Binder | SPOT peptide array binding signal intensity
GRSRLFPHSPLGRSS | ≤ 0

biological target: CaNbp2; test: as above
How it was run: as §1

Binder | SPOT peptide array binding signal intensity
GRSRLFPHSPLGRSS | 539

biological target: CaRvs167; test: as above
How it was run: as §1

Binder | SPOT peptide array binding signal intensity
GRSRLFPHSPLGRSS | 3.5

biological target: CaRvs167-3; test: as above
How it was run: as §1

Binder | SPOT peptide array binding signal intensity
GRSRLFPHSPLGRSS | 43.8

biological target: CaSho1; test: as above
How it was run: as §1

Binder | SPOT peptide array binding signal intensity
GRSRLFPHSPLGRSS | 513

biological target: CaSla1-D1-D2; test: as above
How it was run: as §1

Binder | SPOT peptide array binding signal intensity
GRSRLFPHSPLGRSS | 76.5

biological target: CaSla1-D3; test: as above
How it was run: as §1

Binder | SPOT peptide array binding signal intensity
GRSRLFPHSPLGRSS | ≤ 0

biological target: ScAbp1; test: as above
How it was run: as §1

Binder | SPOT peptide array binding signal intensity
GRSRLFPHSPLGRSS | 144

biological target: ScBbc1; test: as above
How it was run: as §1

Binder | SPOT peptide array binding signal intensity
GRSRLFPHSPLGRSS | ≤ 0

biological target: ScBem1-D1; test: as above
How it was run: as §1

Binder | SPOT peptide array binding signal intensity
GRSRLFPHSPLGRSS | 57.2

biological target: ScBzz1-D1; test: as above
How it was run: as §1

Binder | SPOT peptide array binding signal intensity
GRSRLFPHSPLGRSS | 6.5

biological target: ScBzz1-D2; test: as above
How it was run: as §1

Binder | SPOT peptide array binding signal intensity
GRSRLFPHSPLGRSS | 29.5

biological target: ScCyk3; test: as above
How it was run: as §1

Binder | SPOT peptide array binding signal intensity
GRSRLFPHSPLGRSS | 91.5

biological target: ScFus1; test: as above
How it was run: as §1

Binder | SPOT peptide array binding signal intensity
GRSRLFPHSPLGRSS | 374

biological target: ScHof1; test: as above
How it was run: as §1

Binder | SPOT peptide array binding signal intensity
GRSRLFPHSPLGRSS | ≤ 0

biological target: ScHse1; test: as above
How it was run: as §1

Binder | SPOT peptide array binding signal intensity
GRSRLFPHSPLGRSS | 2660

biological target: ScLsb1; test: as above
How it was run: as §1

Binder | SPOT peptide array binding signal intensity
GRSRLFPHSPLGRSS | ≤ 0

biological target: ScLsb2; test: as above
How it was run: as §1

Binder | SPOT peptide array binding signal intensity
GRSRLFPHSPLGRSS | ≤ 0

biological target: ScLsb3; test: as above
How it was run: as §1

Binder | SPOT peptide array binding signal intensity
GRSRLFPHSPLGRSS | 212

biological target: ScLsb4; test: as above
How it was run: as §1

Binder | SPOT peptide array binding signal intensity
GRSRLFPHSPLGRSS | 1.5

biological target: ScMyo3; test: as above
How it was run: as §1

Binder | SPOT peptide array binding signal intensity
GRSRLFPHSPLGRSS | 0.25

biological target: ScMyo5; test: as above
How it was run: as §1

Binder | SPOT peptide array binding signal intensity
GRSRLFPHSPLGRSS | ≤ 0

biological target: ScNbp2; test: as above
How it was run: as §1

Binder | SPOT peptide array binding signal intensity
GRSRLFPHSPLGRSS | 294

biological target: ScPex13; test: as above
How it was run: as §1

Binder | SPOT peptide array binding signal intensity
GRSRLFPHSPLGRSS | ≤ 0

biological target: ScRvs167; test: as above
How it was run: as §1

Binder | SPOT peptide array binding signal intensity
GRSRLFPHSPLGRSS | 12.3

biological target: ScSho1; test: as above
How it was run: as §1

Binder | SPOT peptide array binding signal intensity
GRSRLFPHSPLGRSS | 1020

biological target: ScSla1-D1-D2; test: as above
How it was run: as §1

Binder | SPOT peptide array binding signal intensity
GRSRLFPHSPLGRSS | 224

biological target: ScSla1-D3; test: as above
How it was run: as §1

Binder | SPOT peptide array binding signal intensity
GRSRLFPHSPLGRSS | 1.25

biological target: SpAbp1-D1; test: as above
How it was run: as §1

Binder | SPOT peptide array binding signal intensity
GRSRLFPHSPLGRSS | 186

biological target: SpBbc1; test: as above
How it was run: as §1

Binder | SPOT peptide array binding signal intensity
GRSRLFPHSPLGRSS | 2

biological target: SpBzz1-D1; test: as above
How it was run: as §1

Binder | SPOT peptide array binding signal intensity
GRSRLFPHSPLGRSS | 255

biological target: SpBzz1-D2; test: as above
How it was run: as §1

Binder | SPOT peptide array binding signal intensity
GRSRLFPHSPLGRSS | 0.375

biological target: SpCyk3; test: as above
How it was run: as §1

Binder | SPOT peptide array binding signal intensity
GRSRLFPHSPLGRSS | ≤ 0

biological target: SpHof1; test: as above
How it was run: as §1

Binder | SPOT peptide array binding signal intensity
GRSRLFPHSPLGRSS | 68.5

biological target: SpHof1-2; test: as above
How it was run: as §1

Binder | SPOT peptide array binding signal intensity
GRSRLFPHSPLGRSS | 15

biological target: SpHof1-3; test: as above
How it was run: as §1

Binder | SPOT peptide array binding signal intensity
GRSRLFPHSPLGRSS | 412

biological target: SpHse1; test: as above
How it was run: as §1

Binder | SPOT peptide array binding signal intensity
GRSRLFPHSPLGRSS | 730

biological target: SpLsb1; test: as above
How it was run: as §1

Binder | SPOT peptide array binding signal intensity
GRSRLFPHSPLGRSS | 0.25

biological target: SpLsb4; test: as above
How it was run: as §1

Binder | SPOT peptide array binding signal intensity
GRSRLFPHSPLGRSS | ≤ 0

biological target: SpMyo1; test: as above
How it was run: as §1

Binder | SPOT peptide array binding signal intensity
GRSRLFPHSPLGRSS | ≤ 0

biological target: SpNbp2; test: as above
How it was run: as §1

Binder | SPOT peptide array binding signal intensity
GRSRLFPHSPLGRSS | 419

biological target: SpPex13; test: as above
How it was run: as §1

Binder | SPOT peptide array binding signal intensity
GRSRLFPHSPLGRSS | 10.5

biological target: SpRvs167; test: as above
How it was run: as §1

Binder | SPOT peptide array binding signal intensity
GRSRLFPHSPLGRSS | 6.58

biological target: SpSla1-D1-D2; test: as above
How it was run: as §1

Binder | SPOT peptide array binding signal intensity
GRSRLFPHSPLGRSS | 10

biological target: SpSla1-D3; test: as above
How it was run: as §1

Binder | SPOT peptide array binding signal intensity
GRSRLFPHSPLGRSS | 18.5
